14-3-3g Raf: modulators of 14-3-3 gamma protein binding, primary screen, biochemical, fluorescence polarization; actives 0.19% (n = 160,000); inhibition, % at 40 µM; AID 422, 2006; 14-3-3 protein gamma (Homo sapiens), P61981; FP, 14-3-3gamma / TMR-pS259-Raf peptide binding; in the data active = inhibition above about 30%;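 note: 0% = protein plus tracer without compound and 100% = blank with tracer alone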
Target sequence (P61981 whole entry, looked up): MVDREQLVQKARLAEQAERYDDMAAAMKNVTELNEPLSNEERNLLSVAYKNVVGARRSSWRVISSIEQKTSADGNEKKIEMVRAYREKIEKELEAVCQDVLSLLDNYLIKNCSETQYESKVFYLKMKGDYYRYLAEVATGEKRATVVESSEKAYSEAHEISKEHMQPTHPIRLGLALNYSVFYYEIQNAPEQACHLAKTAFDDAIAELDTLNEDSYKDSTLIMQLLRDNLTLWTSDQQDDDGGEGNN
* marks the source's active call; other numbers are inactive results. This is one part of a sample in which hits are shown more often than they occur.

SMILES | 14-3-3g Raf
COc1ccc(C2=NN(c3ccccc3)C(c3ccc(OC)cc3)C2)cc1 (centres undefined) | -33.7
CCCCCCCNc1c2c3c(cccc3n(C)c1=O)C(=O)c1ccccc1-2 | 16.4
O=C1CN(CCc2ccccc2)CC(=O)N1CCc1ccccc1 | 166.5*
COc1ccc(S(=O)(=O)N=C2C=C(Nc3ccc(O)cc3)C(=O)c3ccccc32)cc1 | 13.7
CCOc1cc(C2C(C(=O)OC3CCCCC3)=C(C)NC3=C2C(=O)CC(C)(C)C3)ccc1OC(C)=O (centres undefined) | -5.1
CC(=O)N1CCc2cc(S(=O)(=O)NCCCN3CCN(C)CC3)ccc21 | -6.9
Cc1ccc(CNc2nc(=S)[nH]c3ccccc23)cc1 | -3.7
Cc1cccc2oc(-c3ccc(N=CC=Cc4ccccc4)cc3)nc12 | -58.5
CSc1nnc2c(n1)OC(c1ccc(Br)s1)Nc1ccccc1-2 (centres undefined) | -18.2
C=CCSc1nnc2c(n1)OC(C)(C)Nc1ccc(Br)cc1-2 | 111.9*
O=c1oc2ccccc2cc1C1=NN(c2ccccc2)C(c2ccccc2)C1 (centres undefined) | 53.9*
Cc1ccccc1NC(=O)c1cc2ccccc2c(C=Nc2ccc([N+](=O)[O-])cc2O)c1O | -105.5
CC[n+]1c(/C=C2/Sc3ccccc3N2C)ccc2ccc(C)cc21 | -142.9
Cc1cccc(C2C=C(c3ccc(Br)s3)Nc3nnnn32)c1 (centres undefined) | 48.1*
O=C1Nc2ccccc2C(O)(C(=O)NC2CCCc3ccccc32)N1c1ccccc1 (centres undefined) | -3.5
CCCSc1nnc2c(n1)OC(c1ccncc1)Nc1ccccc1-2 (centres undefined) | -8.9
CCc1nc2ccc(C(=O)NCC3COc4ccccc4O3)cc2nc1CC (centres undefined) | -4.9
C=CCOc1cccc(C2Nc3ccccc3-c3nnc(SCC=C)nc3O2)c1 (centres undefined) | 139.7*
CCOc1ccc(-c2cn(-c3ccc(C)cc3)c(=O)[nH]2)cc1 | -239.6
CN(C)C(=O)N1CCCC(C(=O)NC2CCCCC2)C1 (centres undefined) | -9.4
O=C(c1cnccn1)N1CCN(c2ccccc2F)CC1 | -26.6
CCc1ccc(S(=O)(=O)N=C2C=C(Nc3ccc(C(=O)OC)cc3)C(=O)c3ccccc32)cc1 | 32.5*
C=CCSc1nnc2c(n1)OC(c1ccccc1C)Nc1ccccc1-2 (centres undefined) | -7.0
Cc1nc2ccc(NC(=O)c3ccc(F)cc3)cc2s1 | -21.6
CCCCCCSc1nnc2c(n1)OC(c1cccnc1)Nc1ccccc1-2 (centres undefined) | 68.2*
SMILES | 14-3-3g Raf
Cc1cccc(NCC(O)Cn2c3ccccc3c3ccccc32)c1 (centres undefined) | -3.4
CCCCCCCOC(=O)C1=C(C)Nc2ncnn2C1c1ccccc1[N+](=O)[O-] (centres undefined) | -1.6
Cc1cccc(N=Cc2c(O)c(C(=O)Nc3ccccc3C)cc3ccccc23)c1 | -16.1
CC(C)CC1CCCC(CC(C)C)N1CCO (centres undefined) | -4.5
COc1ccc2c(c1N)C(=O)c1ccccc1C2=O | -80.5
Cc1ccc(C2CC(c3ccc(NS(C)(=O)=O)cc3)=NN2S(=O)(=O)c2ccccc2)cc1 (centres undefined) | -360.1
Cc1nc(Cl)c(C(=O)O)c(C)c1[N+](=O)[O-] | -1.2
O=[N+]([O-])c1ccc(Cl)c(S(=O)(=O)N2CCCN(S(=O)(=O)c3cc([N+](=O)[O-])ccc3Cl)CC2)c1 | -11.3
CC(=O)c1c(C)oc2c1c1c(c3ccccc32)OCN(CCCN2CCOCC2)C1 | 28.6
O=C(CSc1nccn1-c1cccc(Cl)c1)NC1CCCCC1 | -4.5
CC1=Cc2n[nH]c(C)c2C(c2ccccc2)C1 (centres undefined) | -4.5
CCOc1ccc(-c2nc3cc(N=Cc4cc([N+](=O)[O-])ccc4O)ccc3o2)cc1 | -7.0
CCOc1ccc([N+](=O)[O-])cc1C1Nc2ccccc2-c2nnc(SC)nc2O1 (centres undefined) | 38.3*
COc1cccc(-n2c(=O)c3c(C)c(C)sc3n(CC(=O)NCCc3ccccc3)c2=O)c1 | 5.1
O=C(Oc1ccccc1)c1ccc(=O)oc1 | -135.3
CCOc1cc(C2Nc3ccccc3-c3nnc(SC)nc3O2)cc(Br)c1OCC (centres undefined) | -106.2
Cc1ccc(N=C2C(=O)Nc3ccccc32)cc1 | -4.5
CC(=O)OCCNc1cc(N2CCN(C)CC2)c2noc3c2c1C(=O)c1ccccc1-3 | -69.9
Cc1ccc(C)c(Nc2ccc3nonc3c2[N+](=O)[O-])c1 | -9.6
COc1ccc(S(=O)(=O)N2CCC(C(=O)Nc3ccc(C(F)(F)F)cc3)CC2)cc1OC | -2.1
O=C(COc1ccc([N+](=O)[O-])cc1)Nc1cccnc1 | 30.6*
CC1CC(=O)C(CC(=O)O)C1C[N+](=O)[O-] (centres undefined) | 30.3*
CCOc1ccc2noc3c2c1C(=O)c1ccccc1-3 | 4.0
O=C(c1ccccc1)N1CCN(S(=O)(=O)c2ccccc2)C1c1ccccc1 (centres undefined) | -1.1
Cc1cc(Br)ccc1N=Cc1c(O)ccc2ccccc12 | -2.0
SMILES | 14-3-3g Raf
O=C(O)c1cccnc1SC1CC(=O)N(c2ccc3c(c2)OCO3)C1=O (centres undefined) | -51.3
C=CCC1C=CCC(CC=C)N1C(=O)C(F)(F)F (centres undefined) | 0.7
Cc1sc2ncn(CC(=O)NCC(=O)Nc3ccc4c(c3)OCO4)c(=O)c2c1C | -10.6
CC1CCC2C(=O)N(c3ccc(N(C)Cc4ccccc4)c([N+](=O)[O-])c3)C(=O)C2C1 (centres undefined) | 37.8*
Clc1ccccc1C1C=C(c2cccs2)Nc2nnnn21 (centres undefined) | -4.9
CCCCCC(=O)Oc1cccc(N2C(=O)CCC2=O)c1 | -3.4
COCCNC(=O)c1ccc2c(c1)nc(C)n2-c1ccccc1OC | -128.7
CCC(C)NC(=O)c1ccc2c(=O)n(CCOC)c(=O)[nH]c2c1 (centres undefined) | -4.2
C=CCc1cccc(/C=N/c2ncn[nH]2)c1O | -2.4
CN(C)c1ccc(/C=C2\C(=O)Nc3ccccc32)cc1 | 38.3*
CC(=O)N1c2ccc(S(=O)(=O)CCC(=O)NCc3ccccc3)cc2CC1C (centres undefined) | 19.8
Cc1ccc(-n2c(=O)c3sccc3n(CC(=O)NCCC3=CCCCC3)c2=O)cc1F | -7.4
COc1ccc2c(c1)C=CC1(O2)N(C)c2ccccc2C1(C)C (centres undefined) | -6.1
COc1cccc(NC(=O)c2oc(=O)c3ccccc3c2-c2ccc(C)cc2)c1 | 3.8
COc1cccc(CNC(=O)c2ccc3c(c2)NC(=O)C(N2CCOCC2)S3)c1 (centres undefined) | -19.8
Cc1ccc(C(C)C)c(OCC(=O)Nc2ccc(C)c(C)c2)c1 | -11.4
CSc1nnc2c(n1)OC(c1ccccc1O)Nc1ccccc1-2 (centres undefined) | 0.7
Cc1cc(C)nc(NS(=O)(=O)c2ccc(N=CC=Cc3ccc([N+](=O)[O-])cc3)cc2)n1 | 3.7
O=C1c2ccc(N3Cc4ccccc4C3)cc2C(=O)N1c1ccccc1 | -10.1
CCOC(=O)C1C(=O)C=C(c2cccc(OC)c2)CC1c1ccc(C(C)C)cc1 (centres undefined) | -5.3
CCSc1nnc2c(n1)OC(c1cccc(C)n1)Nc1ccccc1-2 (centres undefined) | 1.8
COc1cccc2c3c(c(C)nc12)CC(C)S3 (centres undefined) | -6.4
CCOc1cc(C2C(C(=O)OC3CCCC3)=C(C)NC3=C2C(=O)CC(c2ccccc2)C3)cc(Br)c1O (centres undefined) | 10.7
O=C1c2ccccc2-c2onc3ccc(NCc4ccco4)c1c23 | 81.9*
CCOC(=O)c1cccnc1SCc1ccc(C)cc1 | -6.7
CCCCN(C)C(=O)c1cc2c(=O)n3cccc(C)c3nc2s1 | -4.9
O=C(c1coc(=O)c2ccccc12)N1CCN(c2ccc([N+](=O)[O-])cc2)CC1 | -2.3

High-throughput results from PubChem.
